Assay outcomes (PubChem)
In the library only some 4.1% were active in any assay of this set; here they are far more common.
DAX1 inh-1 = NR0B1 (DAX1) inhibition; 340,000 tested, 0.99% active; AID 504766; P51843; HEK293 Gal4-DAX1 luciferase reporter, luminescence; inhibition, % at 6.75 µM;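 active means inhibition above the mean over all tested compounds plus 3 SD, cut at about 4.2% in these data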;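 further: 0% = DAX1-transfected cells with DMSO and 100% = empty-vector control cells with DMSO; inhibition shows as a rise in luminescence from relieved DAX1 repression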
hgDAF-12 ag = hgDAF-12 agonism, primary luciferase screen. HEK293 GAL4-hgDAF12 UAS-luciferase reporter, agonist luminescence; normalized to butyrate control. activation, % at 6.8 µM. 370,000 tested, 1.8% active;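 active means activation above a cutoff set at the mean of all screened compounds plus 3 SD, cut at about 10% in these data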;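 further: 0% = DMSO wells and 100% = sodium butyrate wells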
ssDAF12 agonist = activates DAF-12 receptor from parasite S. stercoralis; 370,000 tested, 1% active; activation, % at 6.8 µM; HEK293 ssDAF-12/GRIP1 lit1-tk-luc reporter, luminescence; % of 3 µM dafachronic acid response; AID 652126;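 active means activation above the mean over all tested compounds plus 3 SD, cut at about 0.9% in these data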;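 further: 0% = DMSO-only wells and 100% = 3 µM delta7-dafachronic acid wells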
DAX1 inh-2 = inhibitors of DAX1 repression of SF-1 activated StAR promoter; 370,000 tested, 1.1% active; inhibition, % at 6.8 µM; AID 652010; HEK293T StAR-luciferase reporter, SF-1/DAX-1 repression relief;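 active means inhibition above the mean over all tested compounds plus 3 SD, cut at about 3.6% in these data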;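 further: 0% = DAX-1 cells with DMSO and 100% = cells lacking DAX-1 with DMSO; higher inhibition means more luminescence from relief of DAX-1 repression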
hcDAF-12 act = H. contortus DAF-12 activation, primary screen. HEK293 hcDAF-12 lit1-tk-luc reporter, luminescence; 0% DMSO, 100% Δ7-dafachronic acid. activation, % at 6.8 µM. 370,000 tested, 1.4% active. AID 652067;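 active means activation above the mean of all tested compounds plus 3 SD, cut at about 5.5% in these data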;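 further: 100% = response to 3 µM Δ7-dafachronic acid high control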
LXR ag = counter-screen for hcDAF-12 agonists: agonists of human LXR-beta. HEK293 Gal4-LXR tk-luc reporter, luminescence, 24 h; normalized: DMSO 0%, positive control 100%. 3,400 tested, under 10 active. shares compounds with hcDAF-12 act. AID 743027. activation, % at 6.8 µM;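 active means mean percent activation of the reporter above a cutoff set as the average over tested compounds plus their standard deviation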
Target sequence (P55055 whole entry, looked up, the tested form may be a part): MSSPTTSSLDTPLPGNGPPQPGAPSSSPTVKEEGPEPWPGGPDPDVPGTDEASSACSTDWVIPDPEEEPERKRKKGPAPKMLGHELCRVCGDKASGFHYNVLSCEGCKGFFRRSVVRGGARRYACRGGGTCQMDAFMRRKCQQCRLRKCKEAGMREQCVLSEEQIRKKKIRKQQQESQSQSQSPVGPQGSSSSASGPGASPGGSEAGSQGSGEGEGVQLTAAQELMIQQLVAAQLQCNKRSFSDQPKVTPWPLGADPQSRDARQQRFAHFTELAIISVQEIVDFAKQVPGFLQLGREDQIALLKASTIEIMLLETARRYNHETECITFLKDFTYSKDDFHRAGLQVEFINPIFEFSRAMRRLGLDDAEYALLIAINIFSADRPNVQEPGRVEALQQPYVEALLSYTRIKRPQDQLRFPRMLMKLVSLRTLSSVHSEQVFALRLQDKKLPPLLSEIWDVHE
hcDAF12 ag = confirmation of H. contortus DAF-12 agonists; HEK293 hcDAF-12 lit1-tk-luc reporter, luminescence; % of Δ7-dafachronic acid response; AID 743032; shares compounds with hcDAF-12 act; 3,400 tested, 61% active; activation, % at 6.8 µM;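 active means mean activation across triplicate tests above the threshold derived from the earlier primary screen, cut at about 5.5% in these data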;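 further: 0% = DMSO only wells and 100% = 3 µM Δ7-dafachronic acid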
* marks the source's active call; other numbers are inactive results; ! = not active in a repeat.

Results for Cn1c(=O)c(C(=O)CN2CCc3ccccc32)c(N)n(Cc2ccccc2)c1=O ?
DAX1 inh-1: 1; hgDAF-12 ag: 4; ssDAF12 agonist: 1; DAX1 inh-2: 0; hcDAF-12 act: 8.0*; LXR ag: 0; hcDAF12 ag: 2

How did CCN(CC(=O)Nc1cc(C)on1)CC(=O)Nc1ccccc1C(F)(F)F do in these assays?
DAX1 inh-1: 1; hgDAF-12 ag: 1; ssDAF12 agonist: 0; DAX1 inh-2: -2; hcDAF-12 act: -1

What do the screens show for `O=C(/C=C1\C(=O)Nc2ccccc21)/C=C1\C(=O)Nc2ccccc21`?
DAX1 inh-1: -1; hgDAF-12 ag: 2; ssDAF12 agonist: 0; DAX1 inh-2: 0; hcDAF-12 act: 11*; LXR ag: 0; hcDAF12 ag: 3

Results for COCCCN1C(=O)C(CC(=O)NC2CC2)CC(C(=O)N2CCOCC2)=C1C (stereo unspecified) ?
hgDAF-12 ag: 0; ssDAF12 agonist: -1; DAX1 inh-2: 2; hcDAF-12 act: 0

How did O=[N+]([O-])c1ccccc1N/N=C\c1ccccc1Cl do in these assays?
DAX1 inh-1: 2; hgDAF-12 ag: 2; ssDAF12 agonist: -1; DAX1 inh-2: 1; hcDAF-12 act: 0

Results for Cc1cccc(C2c3[nH]c4ccccc4c3CCN2C(=O)CN2CCOC2=O)n1 (stereo unspecified) ?
DAX1 inh-1: 0; hgDAF-12 ag: -2; ssDAF12 agonist: 0; DAX1 inh-2: -1; hcDAF-12 act: 7.0*; LXR ag: 0; hcDAF12 ag: 6.1*

What do the screens show for `O=C(NC1=NCCS1)c1ccccc1`?
DAX1 inh-1: 1; hgDAF-12 ag: 3; ssDAF12 agonist: 0; DAX1 inh-2: 1; hcDAF-12 act: -1

How did Clc1c(CSc2nc3ccccc3o2)nc2ccccn12 do in these assays?
DAX1 inh-1: 0; hgDAF-12 ag: 10*; ssDAF12 agonist: 1; DAX1 inh-2: 4.2*; hcDAF-12 act: 7.0*; LXR ag: 1; hcDAF12 ag: 7.0*

How did CN(C)c1ccc(N=Cc2nc(-c3ccccc3)oc2OC(=O)c2cccc(Br)c2)cc1 do in these assays?
DAX1 inh-1: 1; hgDAF-12 ag: 7; ssDAF12 agonist: 2.1*; DAX1 inh-2: 3; hcDAF-12 act: 6.7*; LXR ag: 0; hcDAF12 ag: 1

What do the screens show for `C[C@@H]1CN([C@@H](C)CO)S(=O)(=O)c2ccc(-c3cccc(C#N)c3)cc2O[C@@H]1CN(C)C(=O)c1ccc(F)cc1`?
DAX1 inh-1: 0; hgDAF-12 ag: 1; ssDAF12 agonist: -1; DAX1 inh-2: -2; hcDAF-12 act: -3

How did Cc1csc(N/N=C/c2ccccc2F)n1 do in these assays?
DAX1 inh-1: 3; hgDAF-12 ag: 10; ssDAF12 agonist: 1; DAX1 inh-2: 1; hcDAF-12 act: 7.2*; LXR ag: 1; hcDAF12 ag: 10*

Results for Oc1ccc(-c2nccc(-c3cccs3)n2)cc1 ?
DAX1 inh-1: 4.8*; hgDAF-12 ag: 14*; ssDAF12 agonist: 1.0*; DAX1 inh-2: 2; hcDAF-12 act: 12*; LXR ag: 1; hcDAF12 ag: 11*

How did CCCCOc1ccc(NC(=O)Nc2nnc(C)s2)cc1 do in these assays?
DAX1 inh-1: 2; hgDAF-12 ag: 0; ssDAF12 agonist: 1.1*; DAX1 inh-2: 1; hcDAF-12 act: 8.5*; LXR ag: 0; hcDAF12 ag: 4

What do the screens show for `O=C(N1CCOCC1)N1CCN(c2nc(-c3ccccc3)cs2)CC1`?
DAX1 inh-1: 1; hgDAF-12 ag: 2; ssDAF12 agonist: -1; DAX1 inh-2: 0; hcDAF-12 act: 0

Results for CS(=O)(=O)Oc1ccc(/C=C2\C(=N)N3N=C(CC(=O)N4CCOCC4)SC3=NC2=O)cc1Cl ?
DAX1 inh-1: 1; hgDAF-12 ag: 1; ssDAF12 agonist: -1; DAX1 inh-2: 1; hcDAF-12 act: -1

What do the screens show for `N#Cc1ccsc1NC(=O)COC(=O)c1cc2ccccc2cc1O`?
DAX1 inh-1: 2; hgDAF-12 ag: 5; ssDAF12 agonist: 1.1*; DAX1 inh-2: 2; hcDAF-12 act: 9.3*; LXR ag: 0; hcDAF12 ag: 10*

Results for COC(=O)C(NC=O)C(O)(Cc1ccccc1)C(F)(F)F (stereo unspecified) ?
DAX1 inh-1: 0; hgDAF-12 ag: 5; ssDAF12 agonist: 1; DAX1 inh-2: 1; hcDAF-12 act: 9.7*; LXR ag: 0; hcDAF12 ag: 6

What do the screens show for `Cc1cc(NCc2ccccn2)n2ncc(-c3ccc(Cl)cc3)c2n1`?
hgDAF-12 ag: 9; ssDAF12 agonist: -1; DAX1 inh-2: 1; hcDAF-12 act: 3

What do the screens show for `CCCCN(C(=O)c1cc(-c2ccco2)nc2ccccc12)c1c(N)n(CCC)c(=O)[nH]c1=O`?
DAX1 inh-1: 1; hgDAF-12 ag: 1; ssDAF12 agonist: -1; DAX1 inh-2: 1; hcDAF-12 act: 1

Results for O=C(Nc1nc2ccccc2[nH]1)Nc1ccccc1F ?
DAX1 inh-1: 2; hgDAF-12 ag: 22*; ssDAF12 agonist: 4.8*; DAX1 inh-2: 3; hcDAF-12 act: 24*; LXR ag: 2; hcDAF12 ag: 20*

Results for O=S(=O)(/N=S1\CC=CCN1S(=O)(=O)c1ccccc1)c1ccccc1 (stereo unspecified) ?
DAX1 inh-1: 0; hgDAF-12 ag: -1; ssDAF12 agonist: -1; DAX1 inh-2: 0; hcDAF-12 act: 0

How did CC(C)C(C(=O)NCc1ccccc1)N(C)Cc1ccc(Cl)c(Cl)c1 (stereo unspecified) do in these assays?
hgDAF-12 ag: 1; ssDAF12 agonist: -1; DAX1 inh-2: 2; hcDAF-12 act: -1

What do the screens show for `CCC[C@H]1[C@@H](OC(=O)NCc2ccc(OC)cc2)CC[C@@]23CCCN2C(=O)CCC[C@@H]13`?
hgDAF-12 ag: 1; ssDAF12 agonist: -2; hcDAF-12 act: 1

How did COc1ccc(Cn2c(=O)[nH]c3cc(C(=O)NCc4ccc5c(c4)OCO5)ccc3c2=O)cc1 do in these assays?
DAX1 inh-1: -1; hgDAF-12 ag: 0; ssDAF12 agonist: -1; DAX1 inh-2: 0; hcDAF-12 act: -3

How did COc1ccc(C(=O)N/C(=C\c2ccc3c(c2)OCO3)C(=O)NCCc2nc3ccccc3[nH]2)cc1 do in these assays?
DAX1 inh-1: 1; hgDAF-12 ag: 2; ssDAF12 agonist: -2; DAX1 inh-2: -1; hcDAF-12 act: 3

How did NS(=O)(=O)c1ccc(CCNC(=O)COC(=O)CC(c2ccccc2)c2ccccc2)cc1 do in these assays?
hgDAF-12 ag: -1; ssDAF12 agonist: 0; DAX1 inh-2: -1; hcDAF-12 act: -2

Results for Cc1ccc(-c2cc3nc(C)cc(NCc4ccco4)n3n2)cc1 ?
DAX1 inh-1: 2; hgDAF-12 ag: 9; ssDAF12 agonist: 2.4*; DAX1 inh-2: 3; hcDAF-12 act: 8.5*; LXR ag: 1; hcDAF12 ag: 6.2*
